Compound activity as filed in PubChem BioAssay.
Pf growth 96h: Primary qHTS for delayed death inhibitors of the malarial parasite plastid, 96 hour incubation; P. falciparum luciferase reporter growth, 96 h; Potency, µM (highest dose often 28.7 µM), for the others: top-dose activity change, negative = inhibition, hits mostly inhibitors; 6.9% of 320,000 active; AID 504834, 2011; also: potency is read from the fitted curve at half-maximal effect
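Infected RBCs, 2% Hct / 0.05% parasitemia final; luciferase-reporter P. falciparum; cpd 96 h, 37 C, 5% CO2; luciferase detection reagent; luminescence.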
HCV inh: qHTS Assay for Inhibitors of Hepatitis C Virus (HCV); Huh7.5.1 HCVcc-Cre infection, luciferase reporter, 44 h; AID 651820, 2012; Potency, µM (series often up to 41.8 µM), without a hit: at the top dose activity change, negative = inhibition, hits mostly inhibitors; 3.4% of 340,000 active; also: potency is read from the fitted curve at half-maximal effect
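HCVcc-Cre virus at an moi near 0.5 was added right after compound to cells cultured 4 h from seeding (1,000 cells/well). Luciferase activity was determined 44 h later, 15 min after substrate addition at RT.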
Pf growth 48h: Primary qHTS for delayed death inhibitors of the malarial parasite plastid, 48 hour incubation; AID 504832, 2011; Potency, µM (doses to about 28.7 µM), for the others: at the top dose activity change, negative = inhibition, most hits filed as inhibitors; 5.9% of 310,000 active; P. falciparum luciferase growth in erythrocytes, 48 h; also: potency is read from the fitted curve at half-maximal effect
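Cell-based growth assay: transgenic P. falciparum expressing firefly luciferase, cultured in red cells within RPMI 1640 containing 0.5% w/v Albumax, 24 mM bicarbonate and gentamycin. A drop in luciferase activity indicates inhibition.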
HCMV antiviral: qHTS Assay for inhibitors of the human cytomegalovirus (HCMV). HFF cells, HCMV-luciferase reporter, 72 h; stronger effect = lower value. activity change, negative = inhibition, % at 57.5 µM. 4.5% of 410,000 active; in the data active = activity change below about -60%; inconclusive = no clear call, values can overlap the other calls; inactive = above about -39%
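Steps: HFFs plated, 16 h 37C; compounds added; HCMV-luciferase added to MOI 1 PFU/cell; 72 h 37C; OneGlo reagent, 5 min room temperature; luminescence read, normalized to controls.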
* = called active by the depositor; ? = inconclusive; nt = no result shown; ! = not active in a repeat. In the library only some 13% were active in any assay of this set; here they are far more common. Unless noted, calls follow the shape of the dose curve; as a rule, active = well fitted inhibition curve with a large enough effect; inconclusive = small, poorly fitted or top-dose-only effect, or another doubt; inactive = no such curve, though single readings can be large or run the other way. % is scaled to controls: 0 for no effect and ±100 for the full control effect.

SMILES | Pf growth 96h | HCV inh | Pf growth 48h | HCMV antiviral
COc1cc(/C=C/c2nc3ccccc3c(=O)[nH]2)ccc1OC(F)F | 101.2% | -14.0% | nt | -12.6
OC(COc1ccccc1F)CN1CCC(Cc2ccccc2)CC1 (configuration not stated) | ? | -23.2% | -15.9% | 4.2
COc1ccc(Nc2c3c(nc4ccc(NC(=O)c5cc(Cl)ccc5OC)cc24)CCCC3)cc1OC | nt | nt | nt | -107.6*
CC(=O)c1c(C)[nH]c(C(=O)Nc2cccc(S(=O)(=O)N3CCOCC3)c2)c1C | -3.5% | ? | -7.7% | 147.1
COc1cc(OC)cc(C(=O)Nc2ccc3nc4c(c(Nc5ccc(OC)c(OC)c5)c3c2)CCCC4)c1 | nt | nt | nt | -105.0*
CCOc1cc2c(cc1OCC)-n1cccc1C(c1ccccc1F)NC2 (configuration not stated) | ? | -13.3% | 8.28µM* | 0.2
O=C(C[n+]1ccn(CCCNP2(=O)C=C(c3ccccc3)OC(c3ccccc3)=C2)c1)c1ccccc1 | ? | -5.0% | ? | ?
Cc1cc(C)c2[nH]c(=O)c(CN(Cc3ccc4c(c3)OCO4)Cc3nnnn3C3CCCC3)cc2c1 | 0.0% | ? | 11.7µM* | -24.3
COc1ccc(CCNC(=O)CCCn2c(=O)c3ccccc3n(Cc3ccccc3)c2=O)cc1OC | nt | nt | nt | -15.4
C[C@H]1CN=C(N(C)C)N1CCCC1CCCCC1 | -97.0% | ? | ? | -22.1
COc1ccc([C@@H]2[C@@H]3C(=O)N(C(C)(C)C)C(=O)[C@@H]3[C@]3(C)C(=O)N(c4ccccc4)C(=O)N23)cc1 | ? | 21.1% | 40.9% | 22.3
CCN(CC)c1ccc2cc(NC(=O)CCC(=O)O)c(=O)oc2c1 | ? | 3.6% | ? | -66.4*
COc1ccc(CCNC(=O)C(=O)NCC2OCCN2S(=O)(=O)c2ccc3c(c2)OCCO3)cc1 (configuration not stated) | ? | ? | 7.3% | -28.6
COc1cc2[nH]c(=O)n(CCCCCC(=O)N3CCN(c4ccccc4)CC3)c(=O)c2cc1OC | 30.2% | ? | 7.38µM* | 38.0
O=c1c(Br)ccc(Br)cc1Br | nt | ? | nt | -77.1*
Cc1cccc(Cn2cc(S(=O)(=O)c3cccc(Cl)c3)c(=O)c3cc(F)c(N4CCOCC4)cc32)c1 | nt | nt | nt | -3.1
O=C(COc1ccccc1)Nc1nnc(SCc2cc(=O)n3cc(Cl)ccc3n2)s1 | nt | nt | nt | 3.2
CC(C)c1ccc(OCC(=O)NC(C)c2ccccc2)cc1 (configuration not stated) | 13.1µM* | 5.2% | 20.1% | 4.3
N#C/C(=C\c1ccc([N+](=O)[O-])cc1)C(=O)NCCCn1ccnc1 | 1.6% | -19.1% | -7.4% | 0.0
COC(=O)c1cc(NS(=O)(=O)c2cc(Br)cc3c2N(C(C)=O)CC3)cc(C(=O)OC)c1 | nt | nt | nt | 19.4
CN(C1CCCCC1)S(=O)(=O)c1ccc2c(c1)c(=O)c(C(=O)NCCCN1CCCC1)cn2C | 13.1µM* | -10.1% | nt | -23.0
COc1ccc2c(c1)NC(c1cccnc1)=NC(c1ccc(F)cc1)=N2 | nt | nt | nt | 28.8
Cc1ccc(-c2cc(C(=O)OCC(=O)N(C)C3CCS(=O)(=O)C3)c3ccccc3n2)c(C)c1 (configuration not stated) | 6.9% | 20.9% | 19.7% | 23.8
COCCCNCCCCOc1ccc(Br)cc1Cl | ? | 10µM* | ? | ?
Cc1cccc(N2CCN(C(=O)c3cnn(-c4cccc(Cl)c4C)c3C3CCNCC3)CC2)c1C | nt | nt | nt | -98.6*
SMILES | Pf growth 96h | HCV inh | Pf growth 48h | HCMV antiviral
COCCCNC(=O)Nc1cc(C(=O)NCc2ccc(OC)cc2)ccc1N1CCCC1 | nt | nt | nt | 17.4
COc1ccc(NC(=S)NCCc2ccc(F)cc2)c(OC)c1 | -6.1% | -14.1% | -5.6% | 0.7
CC1c2ccccc2-c2ccccc2N1C (configuration not stated) | nt | 12.6µM* | nt | -26.4
O=S(=O)(c1ccccc1)N1CCN=C1SCc1ccc(Cl)c(Cl)c1 | ? | ? | ? | -74.2*
COc1cccc(C(=O)N2CCC(N3CCN(Cc4ccc(F)cc4)C(=O)C3=O)CC2)c1 | nt | nt | nt | -2.4
CC[C@H]1CC2CN3CCc4c([nH]c5cc(OC)ccc45)[C@](C(=O)OC)(C2)[C@H]13 | nt | 35.5µM* | nt | nt
CCCCOC(=O)c1ccc(NC(=O)Cc2coc3c(C)c(C)ccc23)cc1 | nt | nt | nt | -22.0
COc1ccc2[nH]c(=O)c(CN(C3CCCCC3)C(c3nnnn3Cc3ccco3)C(C)C)cc2c1 (configuration not stated) | 42.1% | ? | 13.1µM* | nt
Cc1ccc(C#CC[N+]2(CC#Cc3ccc(C)cc3)CCCCC2)cc1 | ? | ? | 0.586µM* | -100.9*
CCn1c(=S)sc2c(=O)n(-c3ccccc3)c(SCC(=O)NCc3ccco3)nc21 | 5.4% | -21.9% | ? | 12.0
CN(C)CCC(=O)N1c2ccccc2Sc2ccc(Cl)cc21 | 15.6% | 6.31µM* | ? | ?
O=C(CCC(=O)OCC(=O)c1cccc([N+](=O)[O-])c1)Nc1cccc(Cl)c1Cl | -1.1% | 12.5% | 18.4% | 72.6
CCn1cc(C(=O)N2CCc3ccccc32)c(=O)c2cc(S(=O)(=O)N(C)C3CCCCC3)ccc21 | ? | ? | 11.7µM* | 4.4
COC(=O)c1cc(NC(=O)c2cc(-c3ccc(C(F)(F)F)cc3)oc2C(F)(F)F)ccc1N1CCOCC1 | 1.47µM* | 3.55µM* | 2.08µM* | -94.0*
COc1cc(C(=O)N(Cc2ccc(F)cc2)Cc2ccco2)cc(OC)c1OC | nt | nt | nt | -21.8
CC1CCc2sc3ncnc(N4CCOCC4)c3c2C1 (configuration not stated) | nt | 10µM* | ? | ?
CC1CNCCN1S(=O)(=O)c1cccc2cnccc12 (configuration not stated) | -23.8% | ? | ? | -64.3*!
CCOC(=O)c1c(NC(=O)COC(=O)c2cc(OC)c(OC)cc2[N+](=O)[O-])sc(C)c1CC | -1.4% | -8.6% | -20.8% | 31.4
Cc1ccc(C)c(Cn2c(=O)n(Cc3ccccc3)c(=O)c3c(C)c(C)sc32)c1 | nt | nt | nt | -0.6
